Results filed as inconclusive are left out. A number with no mark means an inactive call. Calls of active or inactive are those of the source. Calls come from the whole dose curve; as a rule, active = well fitted cell-killing curve with a large enough effect; inconclusive = small, poorly fitted or top-dose-only effect, or effect the other way; inactive = no such curve, though single readings can be large or run the other way. *1 amine or outer side, *2 acyl side, *3 side chain or, on linkers, in order; H or OH if unused. Where a SMILES comes first, the peptide text is derived from it. Bridges are numbered along the chain shown (N, C = ends). Roman numbers before positions name the chains, in order. [ ]: non-standard residue; d: D form. Actinocin(9to1) = Cc1c2oc3c(C)ccc(C(=O)[*:1])c3nc-2c(C(=O)[*:2])c(N)c1=O; NMeV = CN[C@H](C(=O)O)C(C)C; Sar = CNCC(=O)O
Tested on: PA-1
Experiment: Confirmatory qHTS for gynecologic anti-cancer compounds from libraries of approved drugs and bioactive compounds; note: nearly all actives have a fitted effect of over 55% in size
Conditions: gynecologic cancer cell panel viability, ATPlite luminescence, 48 h; series mostly up to 57.6 µM; activity change, negative = viability loss: at the top concentration
Method in brief: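 ATP-based luminescent viability (ATPlite) after 48 h drug treatment at 37 °C, 5% CO2, across 57.5 uM–0.977 nM in 1:3 steps. Cells seeded at 1,000 per well 16 h beforehand; IC50 values computed, HEK 293T as selectivity control.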
% is set by controls: 0 for no effect and ±100 for the full control effect; potency is the fitted concentration of half-maximal effect.

Row | Compound | Potency | activity change, negative = viability loss
1 | COc1cc(-c2nn(C3CCC(N4CCN(C(C)=O)CC4)CC3)c3ncnc(N)c23)ccc1NC(=O)c1cc2ccccc2n1C (stereo not given) | 30.6 µM (active) | 
2 | COc1ccc2c(c1OC)C(=O)O[C@@H]2[C@H]1c2c(cc3c(c2OC)OCO3)CCN1C | 24.3 µM (active) | 
3 | Cc1cc(Nc2cc(N3CCN(C)CC3)nc(Sc3ccc(NC(=O)C4CC4)cc3)n2)n[nH]1 | 2.17 µM (active) | 
4 | COc1cc(Nc2ncc3c(n2)-c2ccc(Cl)cc2C(c2c(F)cccc2OC)=NC3)ccc1C(=O)O | 0.193 µM (active) | 
5 | O=C1c2c(O)ccc(O)c2C(=O)c2c(NCCNCCO)ccc(NCCNCCO)c21 | 0.432 µM (active) | 
6 | C1CCC(C(CC2CCCCN2)C2CCCCC2)CC1 (stereo not given) | 27.3 µM (active) | 
7 | CCS(=O)(=O)N1CCN(c2ccc(Nc3ncc(C(N)=O)c(NC4CC4)n3)cc2)CC1 | 3.85 µM (active) | 
8 | Cc1cc(Nc2cc(N3CCN(C)CC3)nc(/C=C/c3ccccc3)n2)n[nH]1 | 3.85 µM (active) | 
9 | COc1ccc(CCC(=O)c2c(O)cc(O[C@@H]3O[C@H](CO)[C@@H](O)[C@H](O)[C@H]3O[C@@H]3O[C@@H](C)[C@H](O)[C@@H](O)[C@H]3O)cc2O)cc1O |  | -1.3%
10 | O=C(NOCC1CC1)c1ccc(F)c(F)c1Nc1ccc(I)cc1Cl | 8.63 µM (active) | 
11 | CC[C@@]1(O)C(=O)OCc2c1cc1n(c2=O)Cc2cc3cc(O)ccc3nc2-1 | 0.109 µM (active) | 
12 | CN1CCN(CCOc2cc(OC3CCOCC3)c3c(Nc4c(Cl)ccc5c4OCO5)ncnc3c2)CC1 | 19.3 µM (active) | 
13 | Cc1cnc(Nc2cccc(CN3CCOCC3)c2)nc1Nc1cccc(S(=O)(=O)NC(C)(C)C)c1 | 3.85 µM (active) | 
14 | Nc1nc(Cl)nc2c1ncn2C1OC(CO)C(O)C1F (stereo not given) | 0.685 µM (active) | 
15 | CCc1c2c(nc3ccc(O)cc13)-c1cc3c(c(=O)n1C2)COC(=O)[C@]3(O)CC | 0.0769 µM (active) | 
16 | Nc1ccccc1NC(=O)c1ccc(CNC(=O)OCc2cccnc2)cc1 | 1.53 µM (active) | 
17 | CCc1nc(C(N)=O)c(Nc2ccc(N3CCC(N4CCN(C)CC4)CC3)c(OC)c2)nc1NC1CCOCC1 | 1.06 µM (active) | 
18 | Cc1nc(N)ncc1-c1nc(N2CCOCC2)c2sc(C(C)(C)O)cc2n1 | 6.85 µM (active) | 
19 | CC(C)n1c(/C=C/[C@@H](O)C[C@@H](O)CC(=O)O)c(-c2ccc(F)cc2)c2ccccc21 | 24.3 µM (active) | 
20 | O=c1cc(CN2CCOCC2)occ1OCCCCCSc1ccnc2cc(C(F)(F)F)ccc12 | 8.63 µM (active) | 

Row | Compound | Potency | activity change, negative = viability loss
21 | CCN(CC)CCCC(C)Nc1c2ccc(Cl)cc2nc2ccc(OC)cc12 (stereo not given) | 27.3 µM (active) | 
22 | COc1cc2c(cc1-c1c(C)noc1C)ncc1[nH]c(=O)n(C(C)c3ccccn3)c12 (stereo not given) | 2.17 µM (active) | 
23 | COc1cccc2c1C(=O)c1c(O)c3c(c(O)c1C2=O)C[C@@](O)(C(=O)CO)C[C@@H]3O[C@H]1C[C@H](N)[C@H](O)[C@H](C)O1 | 0.432 µM (active) | 
24 | C[C@@]1(C(=O)Nc2ccc(F)nc2)CCCN1c1nc(Nc2cc(C3CC3)[nH]n2)c2cccn2n1 | 0.0343 µM (active) | 
25 | Nc1nccc(Oc2ccc(NC(=O)c3c[nH]cc(-c4ccc(F)cc4)c3=O)cc2F)c1Cl | 3.06 µM (active) | 
26 | Cc1cc(C2CCCCC2)n(O)c(=O)c1 | 3.53 µM (active) | 
27 | C[C@]12CCC(=O)C=C1[C@@H]1C[C@@H]1[C@H]1[C@@H]3[C@@H]4C[C@@H]4[C@@]4(CCC(=O)O4)[C@@]3(C)CC[C@@H]12 |  | -22.8%
28 | Cc1c2oc3c(C)ccc(C(=O)N[C@@H]4C(=O)N[C@H](C(C)C)C(=O)N5CCC[C@H]5C(=O)N(C)CC(=O)N(C)[C@@H](C(C)C)C(=O)O[C@@H]4C)c3nc-2c(C(=O)N[C@@H]2C(=O)N[C@H](C(C)C)C(=O)N3CCC[C@H]3C(=O)N(C)CC(=O)N(C)[C@@H](C(C)C)C(=O)O[C@@H]2C)c(N)c1=O (I: T[dV]P[Sar][NMeV] / II: T[dV]P[Sar][NMeV]; ester I:1-I:C, II:1-II:C; linker I:N-II:N via Actinocin(9to1)) | 0.0968 µM (active) | 
29 | CC(C)Nc1cc(-c2c[nH]c(C(=O)N[C@H](CO)c3cccc(Cl)c3)c2)c(Cl)cn1 | 6.11 µM (active) | 
30 | COc1cc(N2CCC(N3CCN(C)CC3)CC2)ccc1Nc1ncc(Cl)c(Nc2ccccc2S(=O)(=O)C(C)C)n1 | 3.43 µM (active) | 
31 | CNc1nc(Nc2ccc(C(=O)N3CCOCC3)cc2OC)ncc1Cl |  | 3.04%
32 | Fc1cc(-c2cccc3ncc(-c4cnn(C5CCNCC5)c4)nc23)cc(F)c1CN1CCOCC1 | 27.3 µM (active) | 
33 | CC(C)(C)C(=O)OCOP(=O)(COCCn1cnc2c(N)ncnc21)OCOC(=O)C(C)(C)C | 6.85 µM (active) | 
34 | NC(=O)c1cnc(-c2ccc(C3(N)CCC3)cc2)c(-c2ccccc2)c1 | 27.3 µM (active) | 
35 | CCCS(=O)c1ccc2nc(NC(=O)OC)[nH]c2c1 (stereo not given) | 34.3 µM (active) | 
36 | Cc1cc(C(C)Nc2ccccc2C(=O)O)c2nc(N3CCOCC3)cc(=O)n2c1 (stereo not given) | 21.7 µM (active) | 
37 | COc1cc(C(=O)N2CCC(N3CCN(C)CC3)CC2)ccc1Nc1ncc2c(n1)N(C)c1ccccc1C(=O)N2C | 9.68 µM (active) | 
38 | CCN1CCN(Cc2ccc(-c3cc4c(NC(C)c5ccccc5)ncnc4[nH]3)cc2)CC1 (stereo not given) | 24.3 µM (active) | 
39 | COc1c(C)c2c(c(O)c1C/C=C(\C)CCC(=O)OCCN1CCOCC1)C(=O)OC2 | 0.485 µM (active) | 
40 | COc1cc2c(Nc3ccc(NC(=O)c4ccccc4)cc3)ncnc2cc1OCCCN1CCOCC1 | 34.3 µM (active) | 

Source: PubChem BioAssay AID1345085 (National Center for Advancing Translational Sciences (NCATS), 2018)
